The structures appear in SMILES notation. Where “and” joins values, the source holds several entries; their conditions need not be identical. Equal values may be shown once. Where a name gives a salt, the structure may show the parent alone. ± gives the standard deviation of the averaged measurements. In all, about 2,600 compounds were measured (“MBP+ mature oligodendrocyte number relative to DMSO vehicle control”: median about -0.34, highest 2% from about 13 on). This excerpt belongs to a sample that is enriched for the highest values.

In this test the test system is jimpy (Plp1 jimpy) mouse iPSC-derived oligodendrocyte progenitor cells. In words: MBP+ mature oligodendrocyte number relative to DMSO vehicle control (SDs above negative control mean); higher = more surviving jimpy oligodendrocytes (rescue). Conditions: 10 µM; 3 days. On the procedure:
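Primary phenotypic screen of >3,000 bioactive compounds (Selleck L1700 and Sigma LO1280 libraries) at a single dose of 10 µM. Compounds were added to jimpy (Plp1 mutant) mouse iPSC-derived OPCs at the start of thyroid hormone-induced oligodendrocyte differentiation, one well per compound in 384-well plates. After 3 days cells were stained for MBP, Sox10 and DAPI and imaged with an Operetta system. MBP+ oligodendrocyte number and total cell number were expressed as the number of SDs above the mean of the DMSO negative control on the same plate (n=16 control wells per plate). Hits were defined as >=4 SD for oligodendrocytes and >=2 SD for total cells.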
As to `O=C1Cc2cc(CCN3CCN(c4nsc5ccccc45)CC3)c(Cl)cc2N1` [Ziprasidone hydrochloride monohydrate], the “MBP+ mature oligodendrocyte number” value amounted to 11.7. The same measure for `O=C1Cc2cc(CCN3CCN(c4nsc5ccccc45)CC3)c(Cl)cc2N1` [Ziprasidone HCl]: 21.9; for `O=C1CCc2ccc(OCCCCN3CCN(c4cccc(Cl)c4Cl)CC3)cc2N1` [Aripiprazole]: 5.11. Consider `COc1ccc(-c2oc3c(CC=C(C)C)c(O)cc(O)c3c(=O)c2O)cc1` [Icaritin], for which the “MBP+ mature oligodendrocyte number” value was -3.18. For `COc1cc(N2CCC(N3CCN(C)CC3)CC2)ccc1Nc1ncc(Cl)c(Nc2ccccc2S(=O)(=O)C(C)C)n1` the value was less than -6.7; for `Cn1cnc2c(NCc3ccccc3)nc(NCCO)nc21` [Olomoucine], 1.83.

For the compound `CC(C)NCC(O)c1ccc(O)c(O)c1` (racemic) [(±)-Isoproterenol hydrochloride], the “MBP+ mature oligodendrocyte number” value worked out at 0.225. As to `Nc1cc2c(ncn2CCOCP(=O)(O)O)c(=O)[nH]1` [PMEG hydrate], the “MBP+ mature oligodendrocyte number” value is -1.5. `O.O=[Si]=O.O=[Si]=O.O=[Si]=O.O=[Si]=O.[O]=[Mg].[O]=[Mg].[O]=[Mg]`: the “MBP+ mature oligodendrocyte number” value is -1.01. For `NC(N)=N/N=C/c1ccccc1Cl` [Sephin-1] the value was 1.29; for `CCC(C)(C)c1ccc(CC(C)CN2C[C@@H](C)O[C@@H](C)C2)cc1` (some centres not stated) [Amorolfine HCl], 28.8; for `Fc1ccc2[nH]c(CN3CCN(c4ccccn4)CC3)cc2c1`, -1.89. With `O=C(O)CCCCC1CCSS1` (racemic) [(±)-alpha-Lipoic Acid], the “MBP+ mature oligodendrocyte number” value was -1.6.

Turning to `O=C(O)Cc1cccc(OCCCN(Cc2cccc(C(F)(F)F)c2Cl)CC(c2ccccc2)c2ccccc2)c1`, the “MBP+ mature oligodendrocyte number” value was 24.5. With `CN(CCCOc1ccc(Cc2ccccc2)cc1)CCC(=O)O`, the “MBP+ mature oligodendrocyte number” value is 0.896. Regarding `CC1(C)CCC2=C(O1)c1ccccc1C(=O)C2=O` [beta-Lapachone], the “MBP+ mature oligodendrocyte number” value was less than -3.97. Regarding `CC1(C)CCC2=C(O1)c1ccccc1C(=O)C2=O` [Beta-Lapachone], the “MBP+ mature oligodendrocyte number” value was -6.18. Take `CCOC(=O)C(C)(C)Oc1ccc(Cl)cc1` [Clofibrate]: the “MBP+ mature oligodendrocyte number” value turned out to be 0.667.

For the compound `CC(C)(Oc1ccc(Cl)cc1)C(=O)O` [Clofibric Acid], the “MBP+ mature oligodendrocyte number” value came out at 2.94. As for `CC(C)(C)C(=O)C(Oc1ccc(Cl)cc1)n1ccnc1` (configuration not stated) [Climbazole], the “MBP+ mature oligodendrocyte number” value amounted to 38.6. As to `C[C@H](CCC(=O)NCCS(=O)(=O)O)[C@H]1CC[C@H]2[C@@H]3[C@H](O)C[C@@H]4C[C@H](O)CC[C@]4(C)[C@H]3C[C@H](O)[C@]12C` [Sodium Taurocholate hydrate], the “MBP+ mature oligodendrocyte number” value is -0.433. In the case of `CCN(c1cc(-c2ccc(CN3CCOCC3)cc2)cc(C(=O)NCc2c(C)cc(C)[nH]c2=O)c1C)C1CCOCC1`, the “MBP+ mature oligodendrocyte number” value amounted to 8.01.

For the compound `CCCc1cc(C)[nH]c(=O)c1CNC(=O)c1cc(-c2ccc(N3CCN(C(C)C)CC3)nc2)cc2c1cnn2C(C)C`, the “MBP+ mature oligodendrocyte number” value was less than -6.35. For `Cc1cc(C)c(CNC(=O)c2cc(-c3ccc(CN4CCOCC4)cc3)cc3c2cnn3C2CCCC2)c(=O)[nH]1` the value was 30.2.

Consider `CCc1cc2c(cc1N1CCC(N3CCOCC3)CC1)C(C)(C)c1[nH]c3cc(C#N)ccc3c1C2=O`, for which the “MBP+ mature oligodendrocyte number” value was -2.2. Take `NC(=O)[C@@H](CCC(F)(F)F)N(Cc1ccc(-c2ncon2)cc1F)S(=O)(=O)c1ccc(Cl)cc1`: the “MBP+ mature oligodendrocyte number” value was 4.21. Regarding `CCn1c(=O)c2c(nc(/C=C/c3ccc(OC)c(OC)c3)n2C)n(CC)c1=O` [Istradefylline], the “MBP+ mature oligodendrocyte number” value is -4.18. On to `Cn1cc(C2=C(c3cn(CCCSC(=N)N)c4ccccc34)C(=O)NC2=O)c2ccccc21` [Ro 31-8220 Mesylate], for which the “MBP+ mature oligodendrocyte number” value was -5.25. Regarding `Cn1cc(/C=C2\C(=O)Nc3cccnc32)c2ccccc21`, the “MBP+ mature oligodendrocyte number” value was -3.63. As to `Cn1cc(C2=C(c3ccc(Cl)cc3Cl)C(=O)NC2=O)c2ccccc21`, the “MBP+ mature oligodendrocyte number” value is 22.4 and 12.6. For the compound `Cc1[nH]c2ccccc2c1CCNCc1ccc(/C=C/C(=O)NO)cc1` [Panobinostat (LBH589)], the “MBP+ mature oligodendrocyte number” value was less than -6.7. Consider `CN(CC[C@@H](Oc1ccc(C(F)(F)F)cc1)c1ccccc1)CC(=O)[O-].[Li+]`, for which the “MBP+ mature oligodendrocyte number” value came to 0.588.

On to `Clc1ccc(COC(Cn2ccnc2)c2ccc(Cl)cc2Cl)cc1` (configuration not stated) [Econazole nitrate], for which the “MBP+ mature oligodendrocyte number” value was found to be 5.37.

As for `Clc1ccc(COC(Cn2ccnc2)c2ccc(Cl)cc2Cl)c(Cl)c1` (configuration not stated) [Miconazole Nitrate], the “MBP+ mature oligodendrocyte number” value is -3.62. Turning to `Clc1ccc(C(Cn2ccnc2)OCc2c(Cl)cccc2Cl)c(Cl)c1` (configuration not stated) [Isoconazole nitrate], the “MBP+ mature oligodendrocyte number” value worked out at 22.9. As to `Clc1ccc(COC(Cn2ccnc2)c2ccc(Cl)cc2Cl)c(Cl)c1` (configuration not stated) [Miconazole], the “MBP+ mature oligodendrocyte number” value was -1.9. Turning to `COc1ccc(C2(CNC(=O)c3ccc(NC(=O)c4ccco4)cc3)CCOCC2)cc1`, the “MBP+ mature oligodendrocyte number” value was -2.6. With `CC(Cc1ccc(O)c(O)c1)(NN)C(=O)O` (stereo not drawn) [S-(-)-Carbidopa], the “MBP+ mature oligodendrocyte number” value was -1.01. As for `Cc1nccn1CC1CCc2c(c3ccccc3n2C)C1=O` (configuration not stated) [Ondansetron HCl], the “MBP+ mature oligodendrocyte number” value was 12.8. Consider `Nc1cc(Cl)c(NC2=NCCN2)c(Cl)c1` [p-Aminoclonidine hydrochloride], for which the “MBP+ mature oligodendrocyte number” value was -0.786. Consider `CNC(=O)CN(CCN(CCN(CC(=O)[O-])CC(=O)NC)CC(=O)[O-])CC(=O)[O-].[Gd+3]` [Gadodiamide], for which the “MBP+ mature oligodendrocyte number” value is less than -5.15. On to `C#C[C@]1(O)CC[C@H]2[C@@H]3CCc4cc(O)ccc4[C@H]3CC[C@@]21C` [Ethinyl Estradiol], for which the “MBP+ mature oligodendrocyte number” value came out at 0.433. `C#C[C@]1(O)CC[C@H]2[C@@H]3CCc4cc(OC)ccc4[C@H]3CC[C@@]21C` [Mestranol]: the “MBP+ mature oligodendrocyte number” value came out at 12.8.

For `C#C[C@]1(O)CC[C@H]2[C@@H]3CCC4=CC(=O)CC[C@@H]4[C@H]3CC[C@@]21C` [Norethindrone], the “MBP+ mature oligodendrocyte number” value came out at 6.57. In the case of `O=C(Nc1ccc2c(c1)CCN(Cc1ncn[nH]1)C2)c1ccccc1-c1ccc(C(F)(F)F)cc1`, the “MBP+ mature oligodendrocyte number” value is 2. As for `c1ccc2c(c1)CCC[C@H]2Nc1nc2ccccc2[nH]1` [NS8593 hydrochloride], the “MBP+ mature oligodendrocyte number” value is -0.125.

For `NC(=O)NO` [Hydroxyurea], the “MBP+ mature oligodendrocyte number” value amounted to 0.603 ± 0.14. For `CO[C@H]1C[C@@H]2CC[C@@H](C)[C@@](O)(O2)C(=O)C(=O)N2CCCC[C@H]2C(=O)O[C@H]([C@H](C)C[C@@H]2CC[C@@H](O)[C@H](OC)C2)CC(=O)[C@H](C)/C=C(\C)[C@@H](O)[C@@H](OC)C(=O)[C@H](C)C[C@H](C)/C=C/C=C/C=C/1C` [Rapamycin (Sirolimus)] the value was -5.74; for `COc1ccc(Cl)cc1NC(=O)Nc1cc(C)nc2ccccc12`, -4.52; for `Cc1ccc(F)c(NC(=O)Nc2ccc(-c3cccc4[nH]nc(N)c34)cc2)c1` [Linifanib (ABT-869)], -5.74.

With `Cc1cc(NC(=O)Nc2ccc(N(C)C)cc2)c2cc(F)cc(F)c2n1`, the “MBP+ mature oligodendrocyte number” value came out at 29.4. On to `CN1c2ccccc2C(=O)N2CCc3c([nH]c4ccccc34)C21` (stereo in doubt) [Evodiamine], for which the “MBP+ mature oligodendrocyte number” value was -2.4. On to `Cc1ccc(NCCCc2ccccc2)c(N)c1`, for which the “MBP+ mature oligodendrocyte number” value was less than -6.35. With `CC(C)S(=O)(=O)N[C@H]1CCOC[C@@H]1c1ccc(-c2ccc(C#N)s2)cc1`, the “MBP+ mature oligodendrocyte number” value was -3.15. `CO[C@@H](C(=O)N1Cc2[nH]nc(NC(=O)c3ccc(N4CCN(C)CC4)cc3)c2C1)c1ccccc1`: the “MBP+ mature oligodendrocyte number” value was -6.61.

On to `C[C@]12C[C@H](O)[C@H]3[C@@H](CCC4=CC(=O)CC[C@@]43C)[C@@H]1CC[C@@H]2C(=O)CO` [Corticosterone], for which the “MBP+ mature oligodendrocyte number” value came out at 1.49. The same measure for `CC(=O)[C@H]1CC[C@H]2[C@@H]3CCC4=CC(=O)CC[C@]4(C)[C@H]3CC[C@]12C` [Progesterone]: 15.4 ± 7.2.

As for `CC(=O)[C@H]1CC[C@H]2[C@@H]3C=CC4=CC(=O)CC[C@@]4(C)[C@@H]3CC[C@]12C` [Dydrogesterone], the “MBP+ mature oligodendrocyte number” value was determined as 0.153. For `O=C1NC(=O)c2c1c(-c1ccccc1)cc1[nH]c3ccc(O)cc3c21` the value was less than -3.97. For the compound `CC1(C)NC(=O)N(c2ccc([N+](=O)[O-])c(C(F)(F)F)c2)C1=O` [Nilutamide], the “MBP+ mature oligodendrocyte number” value is -0.755. For `CNC(=O)c1ccc(N2C(=S)N(c3cnc(C#N)c(C(F)(F)F)c3)C(=O)C23CCC3)cc1F` the value was 5.74; for `CNC(=O)c1ccc(N2C(=S)N(c3ccc(C#N)c(C(F)(F)F)c3)C(=O)C2(C)C)cc1F` [Enzalutamide (MDV3100)], 16.6; for `N=C(N)SCCc1c[nH]cn1` [Imetit dihydrobromide], -0.363.

On to `Cc1ccc(NC(=O)c2ccc(CN3CCN(C)CC3)cc2)cc1Nc1nccc(-c2cccnc2)n1` [Imatinib Mesylate (STI571)], for which the “MBP+ mature oligodendrocyte number” value is -5.56. On to `Cc1cc(-c2ncc(CC(=O)Nc3ccc(-c4cnccn4)cn3)cc2C)ccn1`, for which the “MBP+ mature oligodendrocyte number” value was 13.8. In the case of `Cc1ccc(NC(=O)c2ccc(CN3CCN(C)CC3)cc2)cc1Nc1nccc(-c2cccnc2)n1` [Imatinib (STI571)], the “MBP+ mature oligodendrocyte number” value was -4.36. Regarding `Cc1cc(-c2ccc(CC(=O)Nc3ccc(-c4cccnc4)cc3)cc2)ccn1`, the “MBP+ mature oligodendrocyte number” value was 23.2. With `O=C(Nc1cccnc1)c1cc(-c2ccnc(F)c2)ccc1OCc1ccccc1`, the “MBP+ mature oligodendrocyte number” value is -0.282.

For `COC[C@H](NC(=O)c1cnc(C)s1)C(=O)N[C@@H](COC)C(=O)N[C@@H](Cc1ccccc1)C(=O)[C@@]1(C)CO1` [Oprozomib (ONX 0912)], the “MBP+ mature oligodendrocyte number” value is -5.76.

In the case of `COc1cc2c(cc1O)[C@@H](Cc1ccc(O)c(Oc3ccc(C[C@@H]4c5cc(OC)c(OC)cc5CCN4C)cc3)c1)N(C)CC2` [Daurisoline], the “MBP+ mature oligodendrocyte number” value was less than -3.85. For `Nc1nc2c(ncn2[C@@H]2O[C@H](CO)[C@@H](O)[C@@H]2O)c(=O)[nH]1` [Ara-G hydrate] the value was -0.925; for `Nc1ncnc2c1ncn2C1CCCC1` [9-cyclopentyladenine], -1.18. Regarding `COc1cc2c(cc1-c1c(C)noc1C)ncc1[nH]c(=O)n([C@H](C)c3ccccn3)c12`, the “MBP+ mature oligodendrocyte number” value is less than -6.01. Turning to `Nc1nccc2c1ncn2[C@@H]1O[C@H](CO)[C@@H](O)[C@H]1O` [3-deazaadenosine], the “MBP+ mature oligodendrocyte number” value was -1.07.

On to `OC(CN1CCC(Cc2ccc(F)cc2)CC1)c1ccc(Cl)cc1` (configuration not stated) [Eliprodil], for which the “MBP+ mature oligodendrocyte number” value was 13.4. The same measure for `O=C(CCCN1CCC(O)(c2ccc(Cl)cc2)CC1)c1ccc(F)cc1` [Haloperidol]: 2.36 ± 1.1; for `O=C1[C@H](CC[C@H](O)c2ccc(F)cc2)[C@@H](c2ccc(O)cc2)N1c1ccc(F)cc1` [Ezetimibe]: 2.95.
